# Data reported in PubChem BioAssay (NCATS).
# A number with no mark means an inactive call. For some of these results: Entries with a potency or affinity are not part of this list. Calls of active or inactive are those of the source. The rule behind the calls is not given here.
# Legend:
# [1] = Ebola virus entry assay, green fluorescence channel
# [2] = Ebola virus entry assay, blue channel fluorescence
# [3] = Ebola virus entry assay, ratio channel
# [4] = Ebola virus entry assay, reporter ratio channel; Channel type: primary
# Throughout, for efficacy: 0% is about no effect.
Compound,efficacy [1] [%],AC50 [2],AC50 [3],AC50 [4],outcome [2],outcome [3],outcome [4]
CCN1C(=O)c2ccccc2C1Nc1ccc(OCCN2CCCCC2)cc1 (stereo unspecified),33.9,12.6 µM (active),15.8 µM (active),15.8 µM (active),,,
OCCN1CCN(CCCN2c3ccccc3C=Cc3ccccc32)CC1,49.7,14.1 µM (active),14.1 µM (active),14.1 µM (active),,,
COc1ccc2cc1Oc1ccc(cc1)C[C@H]1c3c(cc4c(c3Oc3cc5c(cc3OC)CCN(C)[C@@H]5C2)OCO4)CCN1C,73.2,1.12 µM (active),1.12 µM (active),1.12 µM (active),,,
CN(C(=O)CN(CCO)CC(=O)N(C)C(C)(C)Cc1ccccc1)C(C)(C)Cc1ccccc1,43.4,7.94 µM (active),5.62 µM (active),5.62 µM (active),,,
O=C1C(c2[nH]c3ccccc3c2O)=Nc2ccccc21,51.6,,,,inactive,inactive,inactive
C[C@]1(Cn2ccnn2)[C@H](C(=O)O)N2C(=O)C[C@H]2S1(=O)=O,-31,0.282 µM (active),0.316 µM (active),0.316 µM (active),,,
Cc1cc(C2CCCCC2)n(O)c(=O)c1,53.2,39.8 µM (active),,39.8 µM (active),,inactive,
CCCCNc1c(C(=O)OCC)c(C)nc2c1cnn2CC,-35,25.1 µM (active),22.4 µM (active),22.4 µM (active),,,
CCN(CCCc1ccccc1)CCCc1ccccc1,48.4,5.62 µM (active),4.47 µM (active),4.47 µM (active),,,
COC(=O)C1=C(C)NC(C)=C(C(=O)OC(C)(C)CN(C)CCC(c2ccccc2)c2ccccc2)C1c1cccc([N+](=O)[O-])c1 (stereo unspecified),39.5,14.1 µM (active),12.6 µM (active),12.6 µM (active),,,
O=C(CCN1CCN2CCCC2C1)N1c2ccccc2Sc2ccc(Cl)cc21 (stereo unspecified),163,11.2 µM (active),10 µM (active),10 µM (active),,,
COc1ccc(CCN2CCC(Nc3nc4ccccc4n3Cc3ccc(F)cc3)CC2)cc1,-220,5.01 µM (active),2.82 µM (active),2.82 µM (active),,,
CCOC(=O)N1CCC(Nc2ccc(Cl)cc2N)CC1,119,39.8 µM (active),,39.8 µM (active),,inactive,
CCCCCN=C(N)N/N=C/c1c[nH]c2ccc(OC)cc12,-150,3.98 µM (active),3.16 µM (active),3.16 µM (active),,,
CCCCCCCCCCCCCCCC[N+](C)(C)Cc1ccccc1,-178,31.6 µM (active),22.4 µM (active),22.4 µM (active),,,
CCCCNc1ccc(C(=O)OCCN(C)C)cc1,66.1,20 µM (active),28.2 µM (active),28.2 µM (active),,,
NC1(c2ccc(-c3nc4ccn5c(=O)[nH]nc5c4cc3-c3ccccc3)cc2)CCC1,104,2.82 µM (active),2.51 µM (active),2.51 µM (active),,,
CC(=O)O[C@]1(C(C)=O)CC[C@H]2[C@@H]3C=C(Cl)C4=CC(=O)CC[C@]4(C)[C@H]3CC[C@@]21C,83.2,28.2 µM (active),28.2 µM (active),28.2 µM (active),,,
Cc1cccc(N(C)C(=S)Oc2ccc3c(c2)CCC3)c1,64.2,39.8 µM (active),,39.8 µM (active),,inactive,
